# Rows were chosen to be rich in hits. Some 5% of all compounds tested hit in one or more screens of this group.
# Vaccinia mCherry = vaccinia inhibition (mCherry reporter). Potency, µM (series often up to 36.5 µM), for the others: top-dose activity change, negative = inhibition, actives largely listed as inhibitors. Vaccinia virus mCherry reporter infection, fluorescence. 0.63% of 310,000 active; calls by dose curve; tested in A549 cells; also: potency is read from the fitted curve at half-maximal effect; nearly all actives have a fitted effect of over 35% in size
# LmPK inhibitor = blocks Leishmania mexicana pyruvate kinase activity. purified LmPK, Kinase-Glo ATP luminescence, 1 h. Potency, µM (series often up to 57.5 µM), for the others: at the top dose activity change, negative = inhibition, most hits filed as inhibitors. 0.37% of 290,000 active; also: potency is read from the fitted curve at half-maximal effect
# Target sequence (Q27686 whole entry, looked up): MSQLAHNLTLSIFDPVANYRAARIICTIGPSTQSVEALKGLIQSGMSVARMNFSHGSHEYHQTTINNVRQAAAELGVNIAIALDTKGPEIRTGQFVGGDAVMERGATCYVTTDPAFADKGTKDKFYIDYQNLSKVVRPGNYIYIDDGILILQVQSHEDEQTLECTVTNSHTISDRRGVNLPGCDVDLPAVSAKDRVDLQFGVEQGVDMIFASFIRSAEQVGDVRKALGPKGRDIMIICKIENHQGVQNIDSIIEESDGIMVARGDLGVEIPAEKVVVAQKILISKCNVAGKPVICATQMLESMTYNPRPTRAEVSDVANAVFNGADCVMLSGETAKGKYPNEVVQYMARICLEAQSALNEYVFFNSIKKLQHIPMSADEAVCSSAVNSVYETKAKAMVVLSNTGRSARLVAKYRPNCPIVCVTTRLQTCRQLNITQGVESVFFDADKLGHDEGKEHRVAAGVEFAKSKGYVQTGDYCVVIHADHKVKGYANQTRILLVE
#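 ATP generated from ADP (0.1 mM) and PEP (0.5 mM) by 0.1 nM LmPK over 1 h at room temperature (pH 7.2 imidazole buffer) was detected by coupled luciferase luminescence. Values were normalized to uninhibited and no-enzyme wells.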
# VACV Venus inh = vaccinia inhibition (Venus reporter); Vaccinia virus Venus reporter expression, fluorescence; Potency, µM (titrated, usually from 36.5 µM), without a hit: top-dose activity change, negative = inhibition, hits mostly inhibitors; 0.46% of 330,000 active; calls by dose curve; tested in A549 cells; also: potency is read from the fitted curve at half-maximal effect; nearly all actives have a fitted effect of over 30% in size
# Tb PYK inh = inhibitors of Trypanosoma brucei pyruvate kinase; Q57TT1; TbPYK enzyme, Kinase-Glo Plus ATP luminescence, 45 min; Potency, µM (series often up to 76.8 µM), without a hit: at the top dose activity, negative = inhibition, hits mostly inhibitors; 0.12% of 410,000 active; also: potency is read from the fitted curve at half-maximal effect; nearly all actives have a fitted effect of over 50% in size
#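 Glycolytic pyruvate kinase of T. brucei was incubated with substrate, test compound and 130 uM ADP for 45 minutes at room temperature. Luminescent Kinase-Glo Plus signal was measured after 10 minutes.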
# HCMV inh = inhibitors of human cytomegalovirus. HFF cells, HCMV-luciferase reporter, 72 h; hits give low values. activity change, negative = inhibition, % at 57.5 µM. 4.5% of 410,000 active. AID 1259415; in the data active = activity change below about -60%; inconclusive = no clear call, values can overlap the other calls; inactive = above about -39%
#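 Compounds were evaluated in HFFs infected with an HCMV luciferase reporter virus (MOI 1 PFU/cell). Luciferase in lysates collected 72 h post infection served as the replication measure.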
# Starred values were filed as active, the others as inactive; i = inactive; ? = inconclusive; . = no result shown; [ ] = remark or other dose. Unless noted, calls follow the shape of the dose curve; as a rule, active = well fitted curve in the direction sought with a large enough effect; inconclusive = small, poorly fitted or top-dose-only effect, or another doubt; inactive = no such curve, though single readings can be large; an effect the other way counts as inactive or inconclusive. % is scaled to controls: 0 for no effect and ±100 for the full control effect.
SMILES,Vaccinia mCherry,LmPK inhibitor,VACV Venus inh,Tb PYK inh,HCMV inh
CCOc1cc(Cl)c(NC(C)=O)cc1OCC,i,-2%,2%,5%,-63*
O=C(/C=C\Nc1ccc2c(c1)OCO2)c1ccccn1,-18%,3.5µM*,-12%,-23%,-81*
COc1ccccc1/C=C/C(=O)c1ccccc1,i,?,-10%,-2%,6
O=C(c1cccc(F)c1)N1CCN(S(=O)(=O)c2ccc(C(F)(F)F)cc2)CC1,-12%,0%,0%,0%,4
COc1ccc(C(O)c2nc(-c3ccc(Cl)cc3)cs2)cc1 (stereo not given),i,.,-8%,-1%,-18
COc1ccc(OC)c(NC(=O)c2cc(-c3cc(C)c(C)cc3O)n[nH]2)c1,-13%,-3%,?,-5%,?
C=CCOc1ccc(CNC(C)(C)C)cc1OC,-20%[1.46 µM],3%,-7%,3%,-1
CN1C2CCC1CC(NS(=O)(=O)c1cccc(C(F)(F)F)c1)C2 (stereo not given),-23%,-2%,-6%,3%,2
FC(F)(F)c1cccc(CC2CN(Cc3ccccc3)Cc3ccccc3N2c2cc(Cl)cc(Cl)c2)c1 (stereo not given),i,.,-13%,4%,-98*
C[C@H](O)Cn1cnc2c1c(=O)n(C)c(=O)n2C,.,.,.,3%[33.2 µM],.
COc1cc(/C=N/Nc2nc(Nc3ccccc3)nc(-n3nc(C)cc3C)n2)cc(OC)c1OC,?,2%,?,2%,-12
Cc1ccccc1CNC(=O)Nc1ccc2c(c1)N(C)C(=O)c1ccccc1S2,?,.,?,3%,-97*
COc1cc(C2c3cc4c(cc3OC(NNC(N)=O)C2C)OCO4)cc(OC)c1OC (stereo not given),-20%,.,?,2%,-86*
Cc1cc(C)cc(-n2c(SCC(=O)N3CCCCC3)nc3c([nH]c4ccccc43)c2=O)c1,-14%,.,?,1%,-9
O=C(CSc1nnnn1C1CCCC1)Nc1cccc(NC(=O)c2ccco2)c1,0%,-2%,-28%,-3%,-70*
Nc1nc2nonc2nc1N1CCCCC1,.,1%,-2%,-7%,-27
Cc1cccc(OCC(=O)NCC(=O)N/N=C/c2cc(Br)cc(Br)c2O)c1,?,4%,?,-13%,-83*
O=C(Nc1cnn(Cc2ccc(Cl)cc2)c1)c1ccc([N+](=O)[O-])cc1,?,2%,?,3%,-39
COc1cc(OC)c2nc(C)c3c(c2c1)N(c1ccc(O)cc1)CC3,?,2%,?,-5%,-103*
O=C1C=C(NCCc2cc(Br)c(O)c(Br)c2)C(=O)c2ncccc21,?,.,?,?,-100*
CN(C)c1ccc(-c2nn3c(-c4ccc(Cl)cc4)nnc3s2)cc1,-9%,-2%,-8%,-1%,-1
COc1ccc(C(=O)Nc2ccccc2-c2nnn(CC(N)=O)n2)cc1,-1%,.,?,0%,-23
COC(=O)c1ccc(C)c(NC(=O)CN(c2ccc3c(c2)OCO3)S(C)(=O)=O)c1,.,-1%,-6%,-15%,20
CCN(CC(=O)NCc1ccc(F)cc1)C(=O)COc1ccc(C)c(C)c1,i,1%,-6%,-5%,-65*
COc1ccc(NC(=O)c2c(C)oc3ccc(O)c(CN4CCCCCC4)c23)cc1,-3%,.,-23%,3%,-67*
SMILES,Vaccinia mCherry,LmPK inhibitor,VACV Venus inh,Tb PYK inh,HCMV inh
COc1cccc(C(=O)N/N=C(/c2ccccc2)c2ccccn2)c1,2µM*,2%,?,-2%,-102*
COc1cccc(NC(=S)N(CCCN2CCOCC2)Cc2cn(C)c3ccccc23)c1,-15%,-6%,-22%,-17%,-78*
O=C(CCCN1C(=O)/C(=C/c2ccccc2Cl)SC1=S)N1CCCC1,.,?,.,-11%,-109*
O=[N+]([O-])c1cc(CN2CCN(c3ccccc3)CC2)c(O)c2ncccc12,?,3%,-20%,-3%,-89*
Cc1ccccc1OCCc1c(C)[nH]c(=S)[nH]c1=O,-27%,9%[11.5 µM],-26%,-14%,-64*
O=C(O)C(Cc1ccc(OS(=O)(=O)Cc2ccccc2)cc1)NS(=O)(=O)Cc1ccccc1 (stereo not given),i,.,-12%,5%,-60*
Cc1ccc(S(=O)(=O)CCSc2nc(C)cc(C(F)(F)F)c2C#N)cc1,.,3%,2.2µM*,-2%,-71*
CC(=O)N/C(=C\c1ccccc1)C(=O)OCC(=O)c1c(N)n(C)c(=O)n(C)c1=O,-19%,.,-9%,4%,5

# Assay outcomes deposited in PubChem by National Center for Advancing Translational Sciences (NCATS).
